Laboratory results from PubChem BioAssay AID1779 (Sanford-Burnham Center for Chemical Genomics, 2009).
Among all 290,000 compounds or so, about 160 (0.055%) were called active. What follows is part of a selection rich in actives, with near analogues and random picks from the rest. Unmarked numbers belong to inactive results. No stated cut-off is given here; in the data, active means inhibition above about 50%; inactive means the rest.

The compounds below were run against Tyrosine-protein phosphatase non-receptor type 22 (Homo sapiens) (UniProt Q9Y2R2) (assay: inhibitors of LYP phosphatase, biochemical, fluorescence intensity, uHTS (AID 1779;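 further: plate controls were vehicle with enzyme for no effect and no enzyme for full effect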)). Conditions: recombinant LYP phosphatase, at 11.5 µM, active compounds read high.
Tyrosine-protein phosphatase non-receptor type 22 (Homo sapiens), sequence (Q9Y2R2 whole entry, looked up): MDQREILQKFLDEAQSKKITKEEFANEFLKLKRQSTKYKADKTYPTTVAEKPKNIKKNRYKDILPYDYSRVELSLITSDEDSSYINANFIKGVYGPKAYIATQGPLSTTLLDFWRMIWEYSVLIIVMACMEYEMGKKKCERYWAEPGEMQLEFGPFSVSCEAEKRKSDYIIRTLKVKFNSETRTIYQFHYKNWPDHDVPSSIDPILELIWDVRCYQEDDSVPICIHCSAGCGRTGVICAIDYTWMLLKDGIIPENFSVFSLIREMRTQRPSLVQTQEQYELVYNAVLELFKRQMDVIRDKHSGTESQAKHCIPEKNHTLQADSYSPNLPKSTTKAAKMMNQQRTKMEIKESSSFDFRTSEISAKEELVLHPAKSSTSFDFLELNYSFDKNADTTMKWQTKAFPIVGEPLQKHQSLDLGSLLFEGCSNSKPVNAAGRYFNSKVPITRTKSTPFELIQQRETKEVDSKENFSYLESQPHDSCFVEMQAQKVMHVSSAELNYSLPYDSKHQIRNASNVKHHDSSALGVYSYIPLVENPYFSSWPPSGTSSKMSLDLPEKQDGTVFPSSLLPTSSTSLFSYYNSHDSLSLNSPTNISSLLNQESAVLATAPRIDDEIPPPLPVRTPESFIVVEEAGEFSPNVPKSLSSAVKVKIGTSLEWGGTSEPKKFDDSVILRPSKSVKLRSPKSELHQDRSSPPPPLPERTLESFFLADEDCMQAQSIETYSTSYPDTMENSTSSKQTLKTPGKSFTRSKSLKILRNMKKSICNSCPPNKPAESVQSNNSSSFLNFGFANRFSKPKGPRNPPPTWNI

SMILES	inhibition
COc1ccc(C(C#N)(CCC#N)CCC#N)cc1OC	56.1% (active)
CCCC(=O)Nc1ccc(Cl)c(NC(=O)CC)c1	-12.2%
CC(OC(=O)c1ccc(NS(=O)(=O)c2ccc3[nH]c(=O)[nH]c3c2)cc1)C(N)=O (configuration not stated)	-4.3%
COc1cc(CC(NC(C)=O)C(=O)NC2CCN(c3nc(C)cc(C)c3C#N)CC2)cc(OC)c1 (configuration not stated)	-2.6%
Cn1cccc1Cc1nnc(SCC(=O)Nc2ccccc2F)n1-c1ccc(F)cc1	8.3%
COc1ccccc1CC(NC(C)=O)C(=O)NC1CCN(C(=O)Nc2ccc(F)cc2)CC1 (configuration not stated)	-8%
O=S(=O)(c1ccc(Br)cc1)c1nc(-c2ccccc2)oc1NCCN1CCOCC1	-4.8%
CCN(CCO)Cc1csc2ccc(C(C)(C)C)cc12	52.5% (active)
O=C(N/N=C/c1ccccn1)c1ccc(Cl)c(Cl)c1	72% (active)
Cc1cc(C)nc(NC(=O)c2cc(-c3ccc(C)s3)nc3ccccc23)c1	79.7% (active)
CC(=O)c1ccc(N2C(=O)[C@@H]3C(CCC(N)=O)NC4(C(=O)Nc5c4ccc(Cl)c5C)[C@@H]3C2=O)cc1 (some centres not stated)	-3.9%
CCOC(=O)c1c(-c2cccc3ccccc23)csc1NC(=O)C1C2CCC(O2)C1C(=O)O (configuration not stated)	4.2%
CCOC(=O)c1ccc2c(c1)C1C=CCC1C(C(=O)O)N2 (configuration not stated)	19.2%
COc1ccc(CNC(=O)Cc2ccc(NC(=O)C3=C(C)OCCS3)cc2)cc1	-1.9%
O=C(O)C1CCC(N2C(=O)C3CCCCC3C2=O)CC1 (configuration not stated)	-12.2%
COc1cc(/C=C2/SC(=S)N(CCC(=O)Nc3ccc(C(=O)O)cc3)C2=O)cc(OC)c1OC	-0.9%
CCCc1cc(C(=O)NC2CCCN(Cc3ccccc3F)C2)no1 (configuration not stated)	-1.5%
CC(=O)Nc1ccc(NC(=O)CSc2ccc(C)cc2)cc1	-2.7%
c1ccn(-c2ccc(-c3ccn[nH]3)cc2)c1	-5.9%
COC(=O)CCCC1=CC2=C(c3ccccc3)C(=O)C(C)(OC(=O)C3CCCC3)C(=O)C2=CN1CC1CC1 (configuration not stated)	-6.7%
O=C(CNC(=O)c1ccc(Cl)cc1)NCC(F)(F)F	68.8% (active)
Cc1cc2c(N=O)c(NO)ccc2[nH]1	-4.6%
Cn1nc(C(C)(C)C)cc1NC(=O)Nc1ccc(Cl)cc1	0%
O=C(NC1CCN(Cc2ccccc2)CC1)C1CCCN(c2nnc(-n3cccc3)s2)C1 (configuration not stated)	-1.4%
N/C(=N\N=C\c1ccc2c(c1)OCO2)SC1CC(=O)N(c2ccc(C(=O)O)cc2)C1=O (configuration not stated)	70% (active)

SMILES	inhibition
N#CCN(CC#N)C(=O)C1c2ccccc2Oc2ccccc21	-3.9%
COc1ccc(N(C(=O)CNC(=O)c2ccco2)C(C(=O)NCC2CCCO2)c2ccccc2)cc1 (configuration not stated)	-11.7%
O=C(Cc1ccc([N+](=O)[O-])cc1)N1CCN(c2ccc([N+](=O)[O-])cc2)CC1	-5.9%
O=C(CCCCn1c(=O)c2ccccc2n(Cc2ccccc2)c1=O)NC1CCN(Cc2ccccc2)CC1	-1.4%
N#C/C(=C\c1ccc(OCc2ccc(Br)cc2)cc1)C(=O)Nc1cccc(C(=O)O)c1	93.4% (active)
Cn1nc(-c2ccc(Cl)cc2)nc2c(=O)n(C)c(=O)nc1-2	-0.7%
Nc1nonc1-n1nnc(C(=O)N/N=C/c2ccoc2)c1CSc1ccc(Cl)cc1	-6.9%
CCC(=O)NC(=S)Nc1ccc(NC(=O)COc2ccccc2)cc1	-2.2%
CC1=N/C(=C/c2ccco2)C(=O)O1	-3.8%
O=C(Nc1nccs1)c1ccc(S(=O)(=O)NCC2CCCCC2)cc1	9.6%
CC(C)CNC(=O)C1CCCN(C(=O)NCc2ccccc2)C1 (configuration not stated)	-8.2%
Cc1cccc(NC(=O)CN2C(=O)/C(=C3\SC(=S)N(CC4CCCO4)C3=O)c3ccccc32)c1 (configuration not stated)	-7.3%
O=C(Nc1ccc2c(c1)OCO2)c1ccccc1SCC(=O)N1CCCC1	0.1%
COc1ccc(NC(=O)CN2C(=O)/C(=C3\SC(=S)N(C4CCS(=O)(=O)C4)C3=O)c3ccccc32)cc1 (configuration not stated)	-5.2%
Cc1ccccc1Cn1cc(NC(=O)c2nn(C)cc2Cl)cn1	60.2% (active)
COc1cc(/C=C2/NC(=O)NC2=O)cc(Br)c1OCc1ccc(C(=O)O)cc1	26.8%
COc1ccc(C2CC(c3ccc(C)cc3)=NN2C(=O)CCC(=O)O)cc1OC (configuration not stated)	89.2% (active)
Cc1cccc(NC(=O)Nc2cccc(C)n2)n1	-5.9%
N#C/C(=C\c1ccccc1OCc1ccc(C(=O)O)cc1)c1ccccc1	-4.4%
COc1ccc(N(CC(=O)NC(C)C)C(=O)CCC(=O)Nc2ccccn2)cc1	67.8% (active)
COc1ccc(OC)c2c1nc1n2CCS1	-2.7%
COc1ccc(N2CCN(C(=O)c3ccc(COc4ccc5c(C)cc(=O)oc5c4)cc3)CC2)cc1	2.8%
CC(=O)Nc1ccc(NC(=O)c2c(-c3ccccc3Cl)noc2C)c(C)c1	-11.5%
CCn1cc(C(=O)NCCCN(CC(C)C)CC(C)C)c(=O)c2cc(S(=O)(=O)N(C)C3CCCCC3)ccc21	-0.6%
O=C(NC(=S)Nc1ccccc1C(=O)O)c1ccc(-c2ccc(Br)cc2)o1	1.2%

SMILES	inhibition
CC1CCN(C(=O)Cn2c(SCC(=O)Nc3nccs3)nc3ccccc32)CC1	-1%
O=C1CC(c2ccccc2)CN1C(=O)c1cccnc1 (configuration not stated)	-10.4%
Cc1ccnc(NCc2c(O)ccc3ccccc23)c1	-11.3%
COc1ccc(C(=O)Nc2ccc(Cl)cn2)cc1Cl	0.7%
CCN1C(=O)C(CC(=O)Nc2ccc(OC)cc2)N(CCN2CCOCC2)C1=S (configuration not stated)	-9.2%
Cc1cccc(NC(=O)c2cc(-c3ccc(C)s3)nc3ccccc23)n1	6.1%
CC(c1ccccc1)n1c(N2CCN(C)CC2)nc2c1c(=O)[nH]c(=O)n2C (configuration not stated)	-0.2%
Cc1nc(-c2ccc(S(=O)(=O)N3CCN(CCc4ccccc4)CC3)s2)cs1	-0.7%
CCOC(=O)c1c(C)[nH]c(C)c1C(=O)CSc1nc2ccccc2n1CC	-7.1%
NC(=O)Nc1ccc(C(=O)OCC(=O)Nc2cccc(S(=O)(=O)NC3=NCCCCC3)c2)cc1	-1.2%
COc1cc(/C=C/C(=O)OCC(=O)c2c(N)n(C)c(=O)n(C)c2=O)ccc1O	2.2%
COc1cc(/C=C2/NC(=O)NC2=O)cc(Br)c1OCc1cccc(C(=O)O)c1	4.5%
CC(=O)N1c2c(cc(Br)cc2S(=O)(=O)N2CCCCC2)CC1C (configuration not stated)	-0.1%
Clc1ccccc1CNCC1CCCO1 (configuration not stated)	-13.9%
CC1Cc2ccccc2N1CC(=O)Nc1ccc(S(=O)(=O)N(C)C)cc1 (configuration not stated)	0.3%
CCOC(=O)c1cnc2c(Cl)c(Cl)ccc2c1NCCN1CCOCC1	59.4% (active)
CSc1nsc(SCC(=O)Nc2cccc(C(=O)O)c2)n1	-1.3%
CCCc1nc(SCC(=O)c2ccc(OC)cc2)c2c(=O)n(C)c(=O)n(C)c2n1	7.4%
Cc1ccc(/C(O)=C2/C(=O)C(=O)N(CCN3CCOCC3)C2c2cccnc2)cc1 (configuration not stated)	-3.8%
Cc1cc(NC(=O)Cn2c(=O)n(CCCCC(=O)NC3CCN(Cc4ccccc4)CC3)c(=O)c3ccccc32)n[nH]1	73.8% (active)
COc1ccc(C(=O)c2no[n+]([O-])c2C(=O)c2ccc(OC)cc2)cc1	7.8%
Cc1cc2nc(Cl)c(Cl)nc2cc1C	-2.6%
O=C(O)c1cccc(-n2cccc2/C=C2/NC(=O)N(c3cccc(Cl)c3)C2=O)c1	0.3%
O=C(O)CCC(=O)Nc1ccccc1C(=O)NCCc1ccccc1	2.9%
O=C(c1ccc2c(c1)OCO2)N1CCC2(CC1)Oc1ccc(Cl)cc1C(=O)C21CC(c2ccccc2)=NO1 (configuration not stated)	5.7%

SMILES	inhibition
c1ccc2c(CN3CCCCC3)csc2c1	68.1% (active)
CCOC(=O)c1ccc(NC(=S)NC(=O)c2nn(CC)cc2Br)cc1	1.9%
O=C(c1ccncc1)N1CCN(C(=O)c2ccncc2)CC1	67% (active)
Clc1ccc2nc(-c3ccc(Br)s3)cn2c1	-4.3%
COCC(=O)N(Cc1cc2ccc(C)cc2[nH]c1=O)c1cccc(C)c1	-1%
CC(=O)NCCc1cc2ccc(C)c(C)c2[nH]c1=O	0.4%
CCOC(=O)c1c(-c2ccc(-c3ccccc3)cc2)csc1NC(=O)C1C2CCC(O2)C1C(=O)O (configuration not stated)	20.8%
S=c1[nH]c(-c2ccc(Cl)cc2)cs1	74.6% (active)
Cc1ccc(S(=O)(=O)NNC(=O)c2ccoc2C)cc1	-5.8%
CCOC(=O)N1CCN(S(=O)(=O)c2cc(Br)cc3c2N(C(C)=O)C(C)C3)CC1 (configuration not stated)	3%
COC(=O)C1CCN(Cc2ccc(OCCCN3CCN(c4ccc([N+](=O)[O-])cc4)CC3)cc2)CC1	78.6% (active)
COc1cccc(C(=O)Nc2cccc(-c3ccc4nncn4n3)c2)c1OC	-0.4%
CCCNC(=O)c1cccc(Cn2nc(C)c(Br)c2C)c1	-5.3%
Cc1cc(C)cc(Cn2ncc(Cl)c(Cl)c2=O)c1	-5.9%
O=C(Cn1nc(Cc2cccnc2)c2ccccc2c1=O)Nc1cc(F)ccc1F	-6.7%
O=C(CNC(=O)c1ccc(F)cc1)NCc1ccc(Cl)cc1	-3%
COc1ccc(NC(=S)N(CCN(C)C)C(C)c2ccncc2)cc1Cl (configuration not stated)	-7.3%
N#Cc1c(N2CCCC2)nc(N)c2c(N)nc(N3CCCC3)cc12	65.7% (active)
O=C(COC(=O)c1cc(-c2cccs2)nn1-c1ccccc1)Nc1ccc(F)c([N+](=O)[O-])c1	-7.7%
CN(CC(=O)Nc1ccc(F)cc1)C(=O)CSc1nc2ncc(Cl)cc2[nH]1	-4.4%
COc1ccc(C(=O)N2CCN(C(=O)c3ccncc3)CC2)cc1	-9.1%
CCOC(=O)C1=C(CP(=O)(c2ccccc2)c2ccccc2)NC(=O)NC1c1ccc(OC)cc1 (configuration not stated)	4%
